In PubChem BioAssay (NCI) one finds growth data, which are given here for 34 compounds.

Several values for one entry are separate records, joined by “and”; a condition that tells them apart may be missing. Equal values may be shown once. About 83,000 compounds went through this panel and 20% of them were active in at least one assay; those are over-represented in the sample as a whole.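 Single-concentration screen, 48 h exposure, 96-well plates. Endpoint: percent growth. Below 10 = active.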 A number with no mark means an inactive call. Activity calls are given as the source filed them.

For the assay, the system named is 786-0 renal. Briefly: NCI-60 one-dose screen, 48 h (100 = growth as untreated, 0 = no growth, -100 = all killed). Conditions: 10 µM unless noted.
As to `CCCn1c(NC(=O)c2cccc(C(N)=O)c2)nc2ccc(CN3CCCCC3)cc21`, the growth was 12%.

Take `Fc1ccc(Nc2nnc(-c3c[nH]c4ccccc34)o2)cc1`: the growth is 94.7%.

With `CC1=C(C(=O)OC(C)C)C(c2ccc(O)cc2)NC(=O)N1` (centres undefined), the growth was 99.5%. For the compound `COc1ccc(NC(=O)Cn2c(/C=C/c3ccc([N+](=O)[O-])cc3)nc3ccccc3c2=O)cc1`, the growth is 9.31% (active). As to `O=C(c1ccc(O)cc1)C1[C@H](c2ccc(Cl)cc2)[C@@H](c2ccccc2)NC12C(=O)Nc1ccccc12` (some centres undefined), the growth was -43.2% (active).

Consider `O=c1ccc(Cn2c(C(F)(F)F)cc3c(Cl)ncnc32)c[nH]1`, for which the growth is 102%.

With `O=C(CSc1nc2c(c(=O)[nH]1)CCCC2)Nc1ccccc1C(=O)O`, the growth is 103%. In the case of `COc1ccc2[nH]c(O)c(N=Nc3nc(-c4ccc(C#N)cc4)cs3)c2c1`, the growth is -73.4% (active). As for `COc1ccc(-c2nc3ccc(-c4nnc(SCC(=O)Nc5ccc(/C(C)=N\O)cc5)o4)cc3[nH]2)cc1`, the figure is -62.1% (active).

Regarding `Cc1ccc(C2CC(c3ccc(NC(=O)Nc4ccccc4)cc3)=NN2c2ccc(S(C)(=O)=O)cc2)cc1` (centres undefined), the growth was -31.6% (active). To `CN1CCN(C(=O)Oc2cc3c(c4ccccc24)[C@H](CCl)CN3C(=O)c2cc3cc(OCCCN4CCC4)ccc3[nH]2)[C@H]2CSSC[C@H]21` belongs -8.82% (active). For `Cc1ccc(N=Nc2c(N)nn3c(-c4cc5ccccc5oc4=O)ccnc23)cc1`, the growth is 53.4%.

In the case of `C[C@@H]1[C@H]2C[C@@H](C[C@H]1NCc1nc3ccccc3n1C1CCCCCC1)C2(C)C`, the growth was 63.4%.

`Cc1ccc(C(=O)Nc2cc(-n3ccnc3)cc(C(F)(F)F)c2)cc1-n1cc(-c2cnc3cccnn23)nn1`: the growth was 103%. As for `CCC(=O)c1c2c(c3ccc4c5ccccc5ccc4n13)C(=O)c1ccccc1C2=O`, the figure is 96.4%. To `N#Cc1c(NC(=O)N2CCOCC2)n(-c2ccc(OC(F)(F)F)cc2)c2cc(F)ccc12` belongs 112%; to `CC(=O)Nc1cccc(-n2c(COc3ccc(Br)cc3)nc3ccccc32)c1`, 115% and 103%; to `COc1ccc(-c2cc(C(=O)OCc3ccc(Br)cc3)nn2-c2ccc(S(C)(=O)=O)cc2)cc1OC`, 75%.

As to `Cc1nc(N)ncc1-c1ccc2ncnc(N3CCc4cc(F)c(Cl)cc43)c2c1`, the growth was 39.1%. With `COc1ccc(C(=O)NNC(=O)CSc2nc3sc4c(c3c(=O)n2-c2ccc(Cl)cc2)CCCC4)cc1`, the growth was 102%. To `Cn1cc(-c2cc3nc(-c4cn(C)c5ncccc45)cc(N)n3n2)c2cc(F)ccc21` belongs 17.6%; to `COc1ccc2[nH]c(=O)c(CSc3ccccc3Nc3nccc(-c4ccc(C(F)(F)F)cc4)n3)cc2c1`, -4.97% (active); to `N#CC1=C(c2cccs2)Nc2c(c(-c3ccccc3)nn2-c2ccccc2)C12C(=O)Nc1ccc(Br)cc12` (centres undefined), -22.7% (active).

As to `CCN1CCN(Cc2ccc(C(=O)Nc3cccc(Nc4ccc5c(OC)cccc5n4)c3)cc2C(F)(F)F)CC1`, the growth was -73% (active). To `O=C(Nc1ccc(S(=O)(=O)N2CCCCC2)cc1)C(Cl)Cl` belongs 98.9%; to `O=[N+]([O-])c1cccc(-c2nnc3c(/C=C/c4ccc(F)cc4)nc4ccccc4n23)c1`, 93.5%; to `COc1ccc(/C=C/C(=O)c2ccc(OC)c(S(N)(=O)=O)c2)c(C(F)(F)F)c1`, -82% (active). Turning to `COc1ccc2[nH]cc(-c3cc4nc(-c5cn(C)c6ncc(Br)cc56)cc(N)n4n3)c2c1`, the growth is -95% (active).

As for `N#CC1=C(c2cccs2)Nc2c(c(-c3ccccc3)nn2-c2ccccc2)C12C(=O)Nc1ccc(Cl)cc12` (centres undefined), the growth is 22.3%.

For `Oc1ccc(F)c(Nc2nc(SCCN3CCOCC3)nc3c2cnn3CC(Cl)c2ccc(Br)cc2)c1` (centres undefined), the growth was 61.2%. For `O=C(NNC(=S)NCCc1ccccc1)c1ccc(OCc2nc3ccc(Cl)cc3[nH]2)cc1`, the growth is 79.1%. Turning to `COc1c(B(O)O)cc(F)cc1-c1nc2c(F)cc3[nH]ncc3c2c2c1CCCC2`, the growth is 29.2%. Consider `C[C@H]1[C@@H](CC(=O)N[C@@H](Cc2coc3ccccc23)B(O)O)O[C@@H]2OC3(C)CC[C@H]4[C@H](C)CC[C@@H]1[C@@]24O3`, for which the growth is 17.1%. As for `C#CCN(C)CCCOc1ccc(N(C)C(=O)c2cc(C(C)C)c(O)cc2O)cc1Cl`, the figure is 33.5%.
